Laboratory results as given in PubChem BioAssay (NCI).
Compounds without any hit were thinned out: in the full panel of roughly 79,000, 15% have a hit. A number with no mark means an inactive call. Active and inactive are the calls of the source. Rule as the data show it: active = growth inhibition above about 70%; inactive = the rest.

Legend:
[1] = NCI Yeast Anticancer Drug Screen. Data for the rad50 strain (AID 155);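 also: 0% = growth of vehicle-only cultures of the same strain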; conditions: S. cerevisiae rad50 strain growth inhibition, hits give high values
Method in brief: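 Genetically altered yeast (DNA repair pathway); compound treatment; growth inhibition vs vehicle ctrl.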

[2] = NCI Yeast Anticancer Drug Screen. Data for the mec2-1 strain (AID 157); conditions: S. cerevisiae mec2-1 strain, hits give high values
Method in brief: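 Vehicle-treated cultures served as reference for growth inhibition of compound-exposed mec2-1 yeast.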

[3] = NCI Yeast Anticancer Drug Screen. Data for the sgs1 mgt1 strain (AID 161);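 also: 0% = growth of cultures given vehicle only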; conditions: S. cerevisiae sgs1 mgt1 strain, hits give high values
Method in brief: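 Mutant yeast exposed to compound; growth scored against vehicle-only wells.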

[4] = NCI Yeast Anticancer Drug Screen. Data for the cln2 rad14 strain (AID 165);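 also: 0% = growth equal to vehicle treated cultures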; conditions: S. cerevisiae cln2 rad14 strain, hits give high values
Method in brief: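 Each compound was tested on cln2 rad14 yeast. Inhibition of growth was calculated against vehicle-exposed controls.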

[5] = NCI Yeast Anticancer Drug Screen. Data for the bub3 strain (AID 167); conditions: S. cerevisiae bub3 mutant strain, hits give high values
Method in brief: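 Yeast carrying a defined mutation is treated with each compound, and growth is compared with that of vehicle-exposed cells to give inhibition.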

[6] = NCI Yeast Anticancer Drug Screen. Data for the mlh1 rad18 strain (AID 175); conditions: S. cerevisiae mlh1 rad18 strain growth inhibition, hits give high values
Method in brief: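 Vehicle-treated cultures served as the reference for growth inhibition in a yeast strain carrying DNA damage repair alterations exposed to each compound.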

[7] = at 5.0 µM (retest, dose inferred, filed as 0.5)
[8] = at 50.0 µM (retest, dose inferred, filed as 5.0)

Compound	growth inhibition [1, 7] [%]	growth inhibition [1, 8]	growth inhibition ([1]; at 50.0 µM)	growth inhibition [2, 7] [%]	growth inhibition [2, 8]	growth inhibition ([2]; at 50.0 µM)	growth inhibition [3, 7] [%]	growth inhibition [3, 8]	growth inhibition ([3]; at 50.0 µM)	growth inhibition [4, 7]	growth inhibition [4, 8]	growth inhibition ([4]; at 50.0 µM)	growth inhibition [5, 7] [%]	growth inhibition [5, 8]	growth inhibition ([5]; at 50.0 µM)	growth inhibition [6, 7]	growth inhibition [6, 8]	growth inhibition ([6]; at 50.0 µM)
O=C(O)Cc1c(-c2noc(-c3ccccc3)c2CC(=O)O)noc1-c1ccccc1	-10	-3%	28.5%	8	-2%	46.8%	-16	-8%	26.6%	1%	-10%	58.4%	-7	0%	97.1% (active)	4%	-9%	40.1%
COC(=O)C12OCC34C(CC5C(C)C6=CC(=O)OC6=CC5(C)C3C(O)C1O)OC(=O)C(OC(C)=O)C24 (configuration not stated)	69	99% (active)	91.6% (active)	66	99% (active)	93.4% (active)	63	99% (active)	92.2% (active)	64%	99% (active)	91.7% (active)	68	99% (active)	92.5% (active)	79% (active)	99% (active)	-22%
COC(=O)C1C2CC3c4[nH]c5cc(OC)c(Br)cc5c4CCN3CC2CC(OC(=O)c2cc(OC)c(OC)c(OC)c2)C1OC (configuration not stated)	-4	91% (active)	89.7% (active)	-4	74% (active)	87.5% (active)	-5	82% (active)	86.2% (active)	8%	86% (active)	84.3% (active)	-16	87% (active)	86.2% (active)	-30%	97% (active)	86.6% (active)
C[P+](c1ccccc1)(c1ccc(Cl)cc1)c1ccc(Cl)cc1	-26	72% (active)	50.6%	-3	28%	28.7%	0	81% (active)	71.9% (active)	-3%	1%	-39.3%	-1	75% (active)	69.5%	12%	59%	46.9%
Cc1cc(=O)oc2c3c(ccc12)OC(c1ccc(Br)cc1)CC3=O (configuration not stated)	28	24%	6.65%	15	12%	-7.8%	19	20%	6.8%	11%	27%	-12.8%	24	23%	-3%	22%	15%	-6.6%
Cc1ccc(S(=O)(=O)C(Br)CC(=O)c2ccccc2)cc1 (configuration not stated)	64	96% (active)	99% (active)	67	97% (active)	99.8% (active)	67	97% (active)	99.7% (active)	90% (active)	96% (active)	99.5% (active)	59	97% (active)	99.7% (active)	63%	97% (active)	99.3% (active)
O=[N+]([O-])c1ccc(S(=O)(=O)C/C=C/CCl)c([N+](=O)[O-])c1	54	99% (active)	99.2% (active)	34	100% (active)	99.6% (active)	43	99% (active)	99.5% (active)	20%	99% (active)	99.5% (active)	37	99% (active)	99.4% (active)	71% (active)	99% (active)	99.5% (active)
Cc1c2ccncc2c(C)c2c1[nH]c1ccc(OCCN(C)C)cc12	28	93% (active)	99% (active)	5	43%	77.3% (active)	5	53%	93.3% (active)	7%	40%	71.8% (active)	4	32%	88.9% (active)	7%	51%	96.3% (active)
O=C(C(=O)c1ccc(Cc2ccc(C(=O)C(=O)c3ccccc3)cc2)cc1)c1ccccc1	-1	-20%	6.45%	0	-4%	6.4%	1	1%	-15.6%	3%	-17%	27.4%	2	-22%	0.8%	2%	-17%	12.2%
Cc1cc2c(c3c1C(=O)CC3)C(C)(C)CC2(C)C	1	77% (active)	2.9%	-1	76% (active)	9.15%	1	70% (active)	1.65%	-2%	78% (active)	-4.5%	25	92% (active)	70.2% (active)	-3%	64%	6.05%
Brc1ccc(N=Nc2ccc(-c3ccc[cH-]3)cc2)cc1.[Fe+2].c1cc[cH-]c1	3	-3%	16.1%	4	1%	6.65%	7	-14%	6.3%	8%	11%	5.75%	6	9%	45.4%	-2%	1%	14.7%
Cn1cnc([N+](=O)[O-])c1Sc1ccc(Cl)cc1	16	93% (active)	93.8% (active)	8	92% (active)	76.9% (active)	11	98% (active)	90.9% (active)	2%	61%	42.2%	0	92% (active)	83.2% (active)	5%	97% (active)	90.3% (active)
CC1Cc2ccc3c(c2C(c2ccc4c(c2)OCO4)C1C)OCO3 (configuration not stated)	-4	-16%	-3.7%	3	-19%	-15.1%	1	14%	-5.1%	-23%	-14%	-4.7%	-5	-3%	-3.35%	-11%	26%	8.9%
CCCSc1ncnc2nc(C)[nH]c12	-1	-1%	6.9%	3	-7%	-14.5%	-2	-3%	2.25%	0%	-1%	39.6%	-1	-6%	1.85%	0%	0%	-8.25%
CC(O)CC(O)CC1CCCO1 (configuration not stated)	5	22%	39.2%	1	9%	35.6%	1	4%	25.2%	2%	9%	33.1%	3	19%	82.7% (active)	3%	8%	41.2%
CN(C)C(=O)/N=c1\ss/c(=N\C(=S)N(C)C)n1-c1ccccc1	-1	78% (active)	68.2%	-9	56%	45.8%	4	95% (active)	72% (active)	-17%	29%	41.6%	-8	50%	68.5%	9%	92% (active)	62.2%
N#C/C=C/C=C/C#N	1	2%	24.4%	5	2%	79.8% (active)	2	3%	6.95%	-1%	-3%	78.4% (active)	-2	-5%	99.5% (active)	-4%	-1%	56.3%
O=C(Cc1ccccc1)NNc1nc(NNC(=O)c2ccncc2)nc(Nc2ccccc2)n1	11	18%	26%	-9	11%	10.4%	12	11%	33.3%	-10%	21%	-2.6%	-10	19%	36.6%	13%	25%	51.1%
CC1CCC2(CC1)NC1=C(CC(C)CC1)C1=C2CC(C)CC1 (configuration not stated)	46	87% (active)	3.8%	28	85% (active)	-29.6%	-1	27%	-21.9%	14%	26%	13.2%	-16	17%	-4.4%	32%	89% (active)	10.4%
